Screens from PubChem.
Only some compounds are listed: those with a hit (about 2.8% of all), similar ones and a draw of the others.
KDM5B inh: KDM5B demethylase inhibition | Q9UGL1 | KDM5B demethylase, FDH-coupled NADH fluorescence (FDH is formaldehyde dehydrogenase) | Potency, µM (top dose mostly 57.7 µM), usual class: inhibitors | 2.6% of 220,000 active; active means well fitted inhibition curve with a large enough effect; inconclusive means small, poorly fitted or top-dose-only effect; inactive means no such curve, though single readings can be large or run the other way; further: potency means the concentration at half of the fitted maximal effect; 0% is about no effect; nearly all actives have a fitted effect of over 70% in size
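Coupled FDH/NAD⁺ fluorescence readout. KDM5BΔAP 200 nM final; compound titration, 10 min RT preincubation; substrate mix 12.5 µM H3K4me3, 25 µM 2-OG, 50 µM Fe(II), 100 µM ascorbate, 0.25 mM NAD⁺, 0.25 U/mL FDH; ΔRFU over 30 min.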
IP6K1 inh: IP6K1 kinase inhibition; IP6K1 kinase, ADP-Glo luminescence, 2 h; active compounds read low; activity change, % (series mostly up to about 58 µM); Q92551; 0.81% of 140,000 active; in the data active means activity change below about -25%; further: on the % scale 0 is the no-effect control and ±100 the full control effect
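ADP-Glo luminescence measures ADP made by human IP6K1 during a 2 h RT reaction with ATP/IP6 (mix at 1.3 mM/130 uM); top library doses 57.5 and 19.1 uM final.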
* hit, by the source's call; i = inactive; ? = inconclusive; nt = no result given; ! = not confirmed by another sample.

SMILES	KDM5B inh	IP6K1 inh
O=C1CC(c2noc(-c3ccc4c(c3)OCO4)n2)CN1c1ccc(Cl)cc1 (stereo not drawn)	28µM*	21
COc1ccc(-c2nc(N3CCOCC3)cc3c2CN(Cc2ccccc2)C3=O)cn1	35µM*	11
COc1ccccc1Cn1c(=O)c(C(=O)NCC2CC2)nc2cccnc21	nt	3
O=C(Nc1cc(F)ccc1F)c1cnn2c(C(F)F)cc(C3CC3)nc12	i	nt
COc1cccc(-c2ncc3c(n2)OCCN(Cc2ccccc2)C3=O)c1	35µM*	-6
N#Cc1cccc(-c2cn3cc(C(=O)NCCCc4ccccc4)nc3s2)c1	nt	17
O=C(CCC[C@H]1NC[C@@H]2C[C@H]1CN(Cc1ccccc1)C2)N1CCN(C2CCCC2)CC1	i	17
Cc1nc(-c2c3n(c(=O)n(CC(=O)NCc4ccc5c(c4)OCO5)c2=O)CCCC3)no1	i	8
Cc1cc2cc(-c3c(C)noc3C)nc(N(C)CCN(C)C)c2o1	i	-10
Cc1noc(C)c1-c1cc2c(cc(C)n2CCN(C)C)c(-c2ccc(CO)cc2)n1	25µM*	21
O=C(NCc1ccc(F)cc1)c1cc(C2CC2)nc2onc(C3CCCN3)c12 (stereo not drawn)	i	-1
Cc1nnc(-c2cc(-c3cccc(O)c3)ccn2)n1-c1ccccc1	i	-3
O=C(NC1CCN(c2nc3ncccc3o2)CC1)C1CCCC1	35µM*	9
O=C(NCCO)c1ccc(-c2ncc3cnc(C4=CCOCC4)cn23)cc1	32µM*	-14
COc1ccc(CN2CCNc3cc(Nc4ccccc4)ncc3C2)cc1O	28µM*	3
COc1ccc(CCC(=O)NC(C)C(=O)N2CCN(c3ccccn3)CC2)cc1 (stereo not drawn)	?	2
COCCNc1ccc(-c2noc([C@@H]3CCCN3C3CCC3)n2)cn1	i	-3
Cc1ccc2nc(CO[C@H]3CN(c4ccc(C#N)cn4)C[C@H]3F)[nH]c2c1	18µM*	-20
CN(CCc1ccccc1)Cc1cc(C(=O)N2CCOc3ccccc3C2)no1	i	4
CN(C)CCC(CSc1ccccc1)Nc1ccc(S(=O)(=O)NC(=O)c2ccc(N3CCN(Cc4ccccc4-c4ccc(Cl)cc4)CC3)cc2)cc1[N+](=O)[O-] (stereo not drawn)	nt	-15
Cc1ccc2c(c1C)NC(=O)CC2c1ccc(Cl)cc1Cl (stereo not drawn)	i	-6
COc1ccccc1-c1cc(C(=O)NCc2cccnc2)nc2c1cnn2C	?	-2
Cc1cccn2c(=O)c(C(=O)NCCc3ccc(Cl)cc3)cnc12	?	8
CS(=O)(=O)Nc1ccc(C2=NN(S(=O)(=O)c3ccccc3)C(c3ccccc3)C2)cc1 (stereo not drawn)	i	nt
COc1ccc2[nH]c3c(c2c1)CCN(C)C31CCN(C(=O)c2cc(C)[nH]n2)CC1	?	-4
SMILES	KDM5B inh	IP6K1 inh
CC(C)CSc1nc(N2CCOCC2)c2c(c1C#N)CCCC2	i	nt
Cc1ccc(C(=O)C(C)OC(=O)C2CC3CCCC(C2)C3=O)cc1C (stereo not drawn)	i	nt
O=C(CCC1CCCC1)NCc1nnc2c(-c3nc(C4CC4)no3)cccn12	11µM*	-4
COc1ccc(S(=O)(=O)NCCNc2cc(C)nc3ccnn23)cc1	28µM*	13
CN(c1ccccc1)c1cc(=O)c2ccnc(N3CCOCC3)c2o1	i	-21
COc1ccc(CC2CN(C(=O)c3ccsc3)CCO2)cc1 (stereo not drawn)	i	10
CCn1c2ccccc2c2cc(CN3CCN(Cc4ccc(Br)cc4)CC3)ccc21	?	-58*
O=c1[nH]nc2n1CCN(C1CCSCC1)CC2	i	-11
O=C(Cc1ccc(F)cc1)NC1CCN(c2ccnc3ccnn23)C1 (stereo not drawn)	nt	19
N#Cc1cccc(-c2cn3c(n2)N(C(=O)c2cccs2)CCC3)c1	28µM*	13
COCc1ccc2c(c1)c(OC(C)(C)C(=O)NC1CCC(O)CC1)nn2CCC(C)C (stereo not drawn)	32µM*	6
CN(C)CCNC(=O)c1nc2nc(-c3ccccc3)c(Nc3ccc(F)cc3)cc2n1C	?	7
CCOc1ccccc1CNC(=O)c1cc2cn(C(C)C)cc2s1	?	7
OCC1(Cc2ccc(F)cc2F)CCCN(c2cnc3ccccc3n2)C1 (stereo not drawn)	28µM*	-22
Cc1cccc(-c2c(NC(=O)C(C)C)oc3c(C)cccc3c2=O)c1	i	nt
COc1ccc(-c2cc(C(=O)NCC(C)C)c3c(C4CCNC4)noc3n2)cc1 (stereo not drawn)	?	4
Cc1occc1-c1nc2ccncc2[nH]1	32µM*!	2
COc1cc(Cl)ccc1C(=O)N1CCN(C(=O)c2nnn3c2COC(c2ccccc2)C3)CC1 (stereo not drawn)	i	-3
COc1cccc(CN2CC[C@@]3(O)CCNC[C@H]3C2)c1OCCCn1ccnc1	i	6
COCCOc1ccc(-c2nc(C)ccc2OC)cc1	25µM*	10
COc1cc(CNC(=O)c2cc(-c3ccc(F)cc3)cc3ncn(C)c23)ccn1	32µM*	7
O=c1cc(-c2cccnc2)nc(-c2ccc(CN3CC[C@@H](O)C3)cc2)[nH]1	i	9
COc1ccccc1-c1ccnc(-c2nnc(C)n2Cc2ccncc2)c1	?	-4
COc1cccc(CN2CCN3C(=O)N(C4CCOCC4)C[C@H]3C2)n1	i	5
COC(=O)N1CCC(C(=O)N2CCCC(c3nc4ncccc4[nH]3)C2)CC1 (stereo not drawn)	nt	17
SMILES	KDM5B inh	IP6K1 inh
Cc1noc(-c2ccc3c(c2)OCO3)c1C(=O)N1CCC(Cc2ccccc2)CC1	?	-8
Cc1cccc(OCC(=O)NC(C)C(=O)N2CCN(c3ccccn3)CC2)c1 (stereo not drawn)	35µM*	19
Cc1ccc(C(=O)NC2CCN(c3cc(-c4ccccc4)[nH]n3)CC2)s1	?	15
Cc1[nH]c2ccc(C(=O)N3CCC4(CCCN(C)C4=O)C3)cc2c1C (stereo not drawn)	i	7
COc1ccccc1-c1nc(C2CC(=O)N(C3CCCCC3)C2)no1 (stereo not drawn)	20µM*	0
COc1ccc(CN2Cc3[nH]cnc3C[C@H]2c2nc(C(C)C)no2)cc1	?	30
COCCNC(=O)c1ccc2c(c1)N(C)C(CC(=O)NCC(C)(C)C)CO2 (stereo not drawn)	28µM*	6
Clc1ccc(Oc2cccc(CN3CCN(C4CCNC4)CC3)c2)cc1 (stereo not drawn)	16µM*	25
O=C(c1cccc2[nH]ccc12)N1CCC2(CC1)N(Cc1cccc(F)c1)C(=O)CS2=O (stereo not drawn)	18µM*	-9
CCCC1(CCC)NC(=O)N(Cc2ncc(-c3ccc(F)cc3)o2)C1=O	i	nt
COCCNc1ncccc1-c1noc([C@@H]2CCCN2Cc2ccccn2)n1	32µM*	-12
CCn1ccc(C(=O)N2CCC(c3nc(-c4cccn4C)no3)CC2)n1	nt	17
COc1ccc(-c2noc([C@@H](C)NC(=O)c3nc4ccccc4s3)c2C(=O)O)cc1	?	-6
COc1cccc(Nc2cc3c(cn2)NCCN(Cc2ccccc2)C3)c1	40µM*	-22
Fc1ccc(-c2noc(-c3nnn4c3COC(c3ccc(F)cc3)C4)n2)cc1 (stereo not drawn)	i	6
COC(=O)c1cccc(COC(=O)C23CC4CC(CC(O)(C4)C2)C3)c1	i	nt
N#Cc1ccc(C2CCCc3cncn32)cc1 (stereo not drawn)	nt	-10
